# Screening data (PubChem)
# miR-122 inh: miR-122 sensor activation | Huh7 psiCHECK-miR122 Renilla luciferase sensor, 48 h | activation, % at 12.5 µM | actives 0.14% (n = 340,000);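 active = mean activation of 30% or more, with every replicate also reaching 30%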;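 note: 0% = median of neutral control wells and 100% = median of positive control wells; higher luciferase signal means stronger suppression of miR-122 activity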
# * marks the source's active call; other numbers are inactive results. The sample as a whole holds a higher share of hits than the screen did.
SMILES,miR-122 inh
COc1ccccc1NC(=O)N(C)C[C@H]1Oc2ncc(C#CCC(C)C)cc2C(=O)N([C@@H](C)CO)C[C@@H]1C,-6
C[C@H](O)C#Cc1ccc2c(c1)O[C@@H](CN(C)C(=O)c1ccncc1)[C@@H](C)CN([C@@H](C)CO)S2(=O)=O,2
C[C@H](CO)N1C[C@H](C)[C@H](CN(C)C(=O)c2ccncc2)Oc2cc(C#Cc3ccncc3)ccc2S1(=O)=O,1
Cc1cc(C)c2c(c1)/C(=C/C(=O)c1ccc(Br)s1)C(=O)N2,43*
CO[C@@H]1CN(C)C(=O)c2cc(NC(=O)NC(C)C)ccc2OC[C@@H](C)N(C(=O)NC(C)C)C[C@@H]1C,0
COc1ccccc1C#Cc1ccc2c(c1)O[C@@H](CN(C)Cc1ccncc1)[C@H](C)CN([C@H](C)CO)S2(=O)=O,7
C[C@H](O)C#Cc1ccc2c(c1)O[C@@H](CN(C)Cc1cncnc1)[C@@H](C)CN([C@H](C)CO)S2(=O)=O,4
